Experimental data reported in the supplement of paper PMC6607015.
Counter-ions that a name gives are not always drawn.

How the values were obtained:
Settings in all cases: compound concentration in added solution (µM; 5 µl added to 20 µl cells): 10; 18 h
A431 [1] = experiment: LBPA endosome anti-LBPA integrated intensity (sum per cell), Z-score; higher = more LBPA staining
Outline: (§1)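 Z-scores normalised in AcuityXpress are given for per-cell integrated LBPA or filipin intensity, measured whole-cell or within LBPA endosomes by MetaXpress segmentation. Cells (HeLa MZ or A431, 3,500 per well in 20 µl) were seeded onto 5 µl of 10 µM compound solution in duplicate 384-well imaging plates and fixed in 4% PFA after 18 h.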

HeLa MZ [2] = experiment: as above
Outline: as §1

A431 [3] = experiment: whole-cell filipin (free cholesterol) integrated intensity, Z-score; higher = more cholesterol staining
Outline: as §1

HeLa MZ [4] = experiment: as above
Outline: as §1

A431 [5] = experiment: filipin (cholesterol) integrated intensity within LBPA endosomes, Z-score; higher = more cholesterol in LBPA endosomes
Outline: as §1

HeLa MZ [6] = experiment: as above
Outline: as §1

Row | SMILES | LBPA endosome anti-LBPA integrated intensity (z-score) (A431 [1]) | LBPA endosome anti-LBPA integrated intensity (z-score) (HeLa MZ [2]) | whole-cell filipin (z-score) (A431 [3]) | whole-cell filipin (z-score) (HeLa MZ [4]) | filipin (z-score) (A431 [5]) | filipin (z-score) (HeLa MZ [6])
1 | CN1C(C(=O)Nc2ccccn2)=C(O)c2sccc2S1(=O)=O [Tenoxicam] | -0.541 | -0.303 | -0.432 | -0.0776 | -0.522 | -0.391
2 | CCn1cc(C(=O)O)c(=O)c2ccc(C)nc21 [Nalidixic acid sodium salt] | -0.59 | -0.884 | -0.346 | -0.298 | -0.467 | -0.567
3 | CCN(CC)CCOC(=O)c1ccc(N)cc1 [Procaine hydrochloride] | -0.324 | 0.381 | -1.04 | -0.86 | -0.492 | -0.418
4 | CC[N+](C)(C)Cc1ccccc1Br [Bretylium tosylate] | -0.568 | -0.254 | -0.37 | -0.522 | -0.5 | -0.561
5 | CN(Cc1ccc(C(C)(C)C)cc1)Cc1cccc2ccccc12 [Butenafine Hydrochloride] | -0.698 | -1.43 | -0.644 | -0.481 | -0.512 | -0.793
6 | CC(=O)O[C@]1(C(C)=O)CC[C@H]2[C@@H]3C=C(C)C4=CC(=O)CC[C@]4(C)[C@H]3CC[C@@]21C [Megestrol acetate] | -0.482 | -1.05 | -0.244 | 0.402 | -0.317 | -0.342
7 | COc1cc2nc(N3CCN(C(=O)C4CCCO4)CC3)nc(N)c2cc1OC (centres undefined) [Terazosin hydrochloride] | -0.178 | 0.906 | -0.323 | -0.357 | -0.379 | 0.00198
8 | CN1CCN(C2=Nc3ccccc3Oc3ccc(Cl)cc32)CC1 [Loxapine succinate] | 0.352 | 1.12 | 0.0252 | -0.743 | 0.0734 | -0.11
9 | CC(=O)OCC(=O)[C@@]1(O)[C@H](C)C[C@H]2[C@@H]3CCC4=CC(=O)C=C[C@]4(C)[C@@]3(F)[C@@H](O)C[C@@]21C [Dexamethasone acetate] | -0.279 | -0.245 | -0.619 | -0.504 | -0.34 | -0.593
10 | Nc1ccc(S(=O)(=O)Nc2ccnn2-c2ccccc2)cc1 [Sulfaphenazole] | -0.541 | -1.02 | -0.89 | -1.05 | -0.533 | -0.671
11 | C[C@H](O)C(=O)Nc1c(I)c(C(=O)NC(CO)CO)c(I)c(C(=O)NC(CO)CO)c1I [Iopamidol] | -0.637 | -1.5 | -0.34 | -0.1 | -0.494 | -0.379
12 | COc1cccc(N(C)C(=S)Oc2ccc3c(c2)CCCC3)n1 [Liranaftate] | 0.29 | -0.439 | -0.212 | 0.593 | -0.0958 | -0.421
13 | N=C(N)NCCN1CCCCCCC1 [Guanethidine sulfate] | -0.647 | -1.05 | -0.871 | -0.0594 | -0.596 | -0.454
14 | CC(C)NCC(O)COc1ccc(COCCOC(C)C)cc1 (centres undefined) [Bisoprolol fumarate] | 0.695 | 0.146 | -0.603 | 0.308 | -0.0123 | -0.0431
